The record followed here is PubChem BioAssay (NCATS).

The nature of test [1]: Drug repurposing screens with cells derived from glioblastoma tumor samples (AID 1345199). Also: nearly all actives have a fitted effect of over 40% in size. As to conditions: GBM patient neurospheres viability, ATP luminescence, 48 h. In outline: (§1)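 Primary testing used CD133+ neurospheres from four GBM patients, seven concentrations, 48 h exposure and ATP-based viability; confirmation added three slower-growing patient lines.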
In a further test the test system is astro (control astrocytes). The test is described as above. The following applies: viability, ATP luminescence, 48 h; series mostly up to 45.9 µM. In short, it runs like this:
as §1

[2] abbreviates: at 45.9 µM (top of the series), tumour line B.
Where [3] appears, read: at 45.9 µM (top of the series), tumour line D.
Setting [4] is: at 46.1 µM (top of the series), tumour line C.
Where [5] appears, read: at 20 µM (top of the series), tumour line C.
Where [6] appears, read: at 21.2 µM (top of the series), tumour line B.
Where [7] appears, read: at 21.2 µM (top of the series), tumour line D.
[8] abbreviates: at 21.3 µM (top of the series), tumour line A.

Values joined by “and” are separate entries in the source; they are usually repeats but may differ in a detail not shown here. Identical values can stand only once. Inconclusive results are not listed. A number with no mark means an inactive call. Active and inactive are the calls of the source. Calls follow the shape of the dose curve; as a rule, active = well fitted inhibition curve with a large enough effect; inconclusive = small, poorly fitted or top-dose-only effect; inactive = flat fitted curve, though single readings scatter.
% is scaled to controls: 0 for no effect and ±100 for the full control effect; potency is read from the fitted curve at half-maximal effect.

As to `O=S(=O)(O)CC(S)CS` (stereo unspecified), the values for the activity, negative = cell killing in test [1] (setting [2]), in test [1] (setting [3]) and in test [1] (setting [4]) were -24.2%, -0.499% and -22%, respectively. In addition, the Potency result with astro is “inactive”.
In the same order, the values of `NC(Cc1ccccc1)C(=O)O` (stereo unspecified) are -8.84%, 10.2%, -12.6% and “inactive”.
Turning to `Cn1nnnc1SCC1=C(C(=O)O)N2C(=O)[C@@H](NC(=O)[C@H](O)c3ccccc3)[C@H]2SC1`, the figures for the activity, negative = cell killing in test [1] (setting [5]), in test [1] (setting [6]) and in test [1] (setting [7]) were -9.7%, -12.5% and -10.9%, respectively. Further, the Potency result in the test with astro was “inactive”.
In the case of `O=C1c2ccccc2C(=O)C1c1ccc(Cl)cc1`, the results for the activity, negative = cell killing in test [1] (setting [2]), in test [1] (setting [3]) and in test [1] (setting [4]) were -10.4%, -11.7% and -10.5%, respectively. Further, the Potency entry with astro is “inactive”.
Turning to `C(=C\c1ccncc1)/c1ccccc1`, the activity, negative = cell killing in test [1] (setting [2]) was -13.9% and -17.3%; in test [1] (setting [3]), -13.7% and -5.95%; in test [1] (setting [4]) it was -11.5%. Also, the Potency entry with astro was “inactive”.
For the compound `CC(O)CN(C)C` (stereo unspecified), the activity, negative = cell killing was -7.97% in test [1] (setting [2]), -11.2% in test [1] (setting [3]) and -3.25% in test [1] (setting [4]). The Potency entry in the test with astro is “inactive”.
In the same order, the values of `CC(C)C[C@@H](NC(=O)[C@@H](O)[C@H](N)Cc1ccccc1)C(=O)O` are -12.5%, -2.21%, -22.2% and “inactive”.
In the same order, the values of `C[C@H](NCCc1ccc(O)cc1)[C@H](O)c1ccc(O)cc1` are -2.5%, -20.4%, -12.8% and “inactive”.
In the same order, the values of `O=c1[nH]c(=O)n([C@H]2C[C@H](O)[C@@H](CO)O2)cc1/C=C/Br` are -10.7%, -3.23%, -17.1% and “inactive”.
For `CO/N=C(\C(=O)N[C@@H]1C(=O)N2C(C(=O)[O-])=C(C[n+]3ccc(N)n3CCO)CS[C@H]12)c1csc(N)n1`, the activity, negative = cell killing in test [1] (setting [2]) is -6.9%; in test [1] (setting [3]), -6.66%; in test [1] (setting [4]), -25.8%. The Potency result with astro was “inactive”.
In the same order, the values of `Cc1ccc(S(=O)(=O)NC(=O)N[C@@H](C)Cc2ccccc2)cc1` are -12%, -19.4%, -17.1% and “inactive”.
In the same order, the values of `OC[C@H]1O[C@@H](O[C@H]2[C@H](O)[C@@H](O)[C@H](O)O[C@@H]2CO)[C@H](O)[C@@H](O)[C@@H]1O` are -9.2%, 6.26%, -13.5% and “inactive”.
Consider `C=CC[N@@+]12CC[C@@]34c5ccccc5N5/C=C6/[C@H]7C[C@H]8[C@@]9(CC[N@@+]8(CC=C)C/C7=C/CO)c7ccccc7N(/C=C(/[C@@H](C[C@@H]31)/C(=C\CO)C2)[C@H]54)[C@@H]69`, for which the activity, negative = cell killing in test [1] (setting [5]) was -3.52%; in test [1] (setting [6]) it was -8.94%; in test [1] (setting [7]), 3.96%. Besides, the Potency entry in the test on astro is “inactive”.
Turning to `O=C[C@H](O)[C@@H](O)[C@@H](O)[C@H](O)CO`, the activity, negative = cell killing was -11.6% in test [1] (setting [2]), 0.16% in test [1] (setting [3]) and 10.2% in test [1] (setting [4]). Besides, the Potency result in the test with astro was “inactive”.
In the same order, the values of `CC(=O)N[C@@H](C=O)[C@@H](O)[C@H](O)[C@H](O)CO` are -6.52%, -3.57%, -2.77% and “inactive”.
For the compound `CCC[C@@H]1C[C@@H](C(=O)N[C@@H]([C@H]2O[C@H](SC)[C@H](O)[C@@H](O)[C@H]2O)[C@H](C)Cl)N(C)C1`, the activity, negative = cell killing is 1.77% in test [1] (setting [2]); -7.32% in test [1] (setting [3]); -25.1% in test [1] (at 46 µM (top of the series), tumour line A). For the same compound, in the test with astro, the Potency result was “inactive”.
For the compound `Cc1ncc(C[n+]2csc(CCOP(=O)(O)OP(=O)(O)O)c2C)c(N)n1`, the activity, negative = cell killing in test [1] (setting [2]) is -10%; in test [1] (setting [3]) it was -6.5%; in test [1] (setting [4]), 18.5%. Moreover, the Potency entry in the test on astro is “inactive”.
In the same order, the values of `Cc1cccc(Nc2ncccc2C(=O)O)c1C` are -17.7%, -8.87%, -27.1% and “inactive”.
In the same order, the values of `CCOc1ccc(NC(=S)Nc2ccc(OCC)cc2)cc1` are -13.1%, -11.1%, -27.8% and “inactive”.
In the same order, the values of `COc1ccc(C(=O)c2ccc(C)cc2)c(O)c1` are -19.8%, -4.36%, -21.4% and “inactive”.
Take `CC(=O)[C@H]1CC[C@H]2[C@@H]3C=CC4=CC(=O)CC[C@@]4(C)[C@H]3CC[C@]12C`: the activity, negative = cell killing in test [1] (setting [5]) was -18.4%; in test [1] (setting [6]) it was -29%. The Potency in test [1] (tumour line A) was 3.55 µM (active). Also, the Potency entry in the test on astro is “inactive”.
Regarding `COc1c(O[C@@H]2O[C@H](CO)[C@@H](O)[C@H](O)[C@H]2O)cc2c(c1OC)-c1ccc(SC)c(=O)cc1[C@@H](NC(C)=O)CC2`, in test [1] (setting [8]), the activity, negative = cell killing is -6.81%.
On the same count and under the same terms, as for `CN[C@@H]1[C@@H](O)[C@@H](O[C@@H]2[C@@H](O)[C@H](OC3OC(CN)=CCC3N)[C@@H](N)C[C@H]2N)OC[C@]1(C)O` (stereo partly specified), the figure is -25.4%.
